# Screening data as filed in PubChem.
# An excerpt weighted towards active compounds, which were near 2.8% of everything screened.
# Platelet DG rel: platelet dense granule release activity. AID 1663. hit rate 0.22% among 300,000. human platelet-rich plasma, SFLLRN dense granule ATP release, luminescence. inhibition, %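 (compounds screened at 7.5 µM in platelet-rich plasma)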;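 active = mean replicate score, as percent of positive control, at or above 50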
# SENP6 inh: inhibitors of human SENP6 protease | Q9GZR1 | Recombinant SENP6 catalytic domain, aminoluciferin luminescence | inhibition, % at 10 µM | hit rate 1.8% among 330,000 | AID 2599;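 active = inhibition above about 50% at the single tested dose, limit read from the data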;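 also: plate controls were DMSO wells with enzyme for no effect and DMSO wells lacking enzyme for full effect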
# Target sequence (Q9GZR1 628-1112 limits assumed): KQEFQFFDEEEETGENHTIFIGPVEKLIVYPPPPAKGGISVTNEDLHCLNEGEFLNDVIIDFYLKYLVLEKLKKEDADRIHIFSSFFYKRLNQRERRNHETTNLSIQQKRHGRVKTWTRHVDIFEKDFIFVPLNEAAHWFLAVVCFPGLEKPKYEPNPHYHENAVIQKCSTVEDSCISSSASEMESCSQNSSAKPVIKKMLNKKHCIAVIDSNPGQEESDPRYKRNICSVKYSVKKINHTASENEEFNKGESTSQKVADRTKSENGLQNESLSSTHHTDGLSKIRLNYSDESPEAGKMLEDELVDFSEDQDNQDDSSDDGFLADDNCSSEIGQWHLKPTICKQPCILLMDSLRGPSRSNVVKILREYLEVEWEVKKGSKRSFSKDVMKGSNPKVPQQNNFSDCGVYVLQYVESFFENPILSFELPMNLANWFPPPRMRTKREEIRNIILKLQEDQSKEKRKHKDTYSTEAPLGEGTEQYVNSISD
# SENP7 inh: inhibitors of human SENP7 protease | Q9BQF6 | recombinant SENP7, Z-RLRGG-aminoluciferin luminescence, 40 min | inhibition, % at 5 µM | hit rate 1.5% among 330,000;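 active = inhibition above about 50% at the single test dose, limit read from the data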;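 also: plate controls were DMSO with enzyme for no effect and no enzyme buffer wells for full effect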
# SENP8 block-1: blocks human SENP8 cleavage of Nedd8 substrate; recombinant SENP8, Nedd8 substrate fluorescence; AID 602440; inhibition, % at 20 µM; hit rate 0.64% among 360,000; Q96LD8; in the data active = inhibition mostly above about 40%, no sharp cut-off; inactive = mostly below about 27%
# HSP90 refold inh: blocks HSP90-mediated luciferase refolding in reticulocyte lysate. Rabbit reticulocyte lysate, luciferase refolding luminescence, 3 h. inhibition, % at 5.6 µM. hit rate 0.91% among 290,000;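 active = inhibition above the screen-wide mean plus 3 SD, computed separately per campaign, cut at about 16% in these data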;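 also: 0% = DMSO wells and 100% = 60 µM geldanamycin wells; inhibitors lower the luminescence because luciferase stays unfolded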
# SENP8 block-2: inhibitors of human SENP8 protease. purified SENP8, Z-RLRGG-aminoluciferin cleavage, luminescence. inhibition, % at 10 µM. hit rate 1.2% among 330,000. AID 2540; in the data active = inhibition above about 50%
# SENP8 confirm: human SENP8 inhibition, confirmed; hit rate 40% among 6,200; shares compounds with SENP7 inh; inhibition, % at 12.5 µM; AID 488912; Recombinant SENP8, Z-RLRGG-aminoluciferin luminescence, 60 min;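 active = mean inhibition across replicates above about 50%, limit read from the data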
# SENP6 conf: confirmation of human SENP6 protease inhibitors; shares compounds with SENP7 inh; recombinant SENP6, Z-RLRGG-aminoluciferin luminescence; inhibition, % at 12.5 µM; hit rate 58% among 6,200; AID 488915
# SENP7 conf: human SENP7 inhibition, confirmed; AID 488917; hit rate 69% among 6,200; shares compounds with SENP7 inh; recombinant SENP7, Z-RLRGG-aminoluciferin luminescence, 40 min; inhibition, % at 12.5 µM
# Casp3 SENP sel: inhibits human caspase-3 in SENP selectivity test; shares compounds with SENP7 inh; purified caspase-3, Z-DEVD-aminoluciferin luminescence, 60 min; inhibition, % at 12.5 µM; hit rate 60% among 6,200; AID 488918;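 active = mean inhibition above about 50%, limit read from the data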;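 also: plate controls were enzyme with DMSO for no effect and wells without caspase-3 for full effect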
# Luc interf: counter-screen for SENP inhibitors: luminescence interference | hit rate 39% among 6,200 | AID 488919 | Pre-incubated SENP8/Z-RLRGG-aminoluciferin, luciferase luminescence interference | shares compounds with SENP7 inh | inhibition, % at 12.5 µM;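 active = mean inhibition above about 50% when retested at one dose, limit read from the data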;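 also: plate controls were DMSO wells with completed reaction for no effect and substrate without enzyme for full effect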
# The depositor's hits bear a star; i = inactive; · = not tested or not shown.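 The calls were made as follows, unless noted: active = mean inhibition above about 50% in the one-dose retest (limit read from the data); inactive = the rest.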
SMILES,Platelet DG rel,SENP6 inh,SENP7 inh,SENP8 block-1,HSP90 refold inh,SENP8 block-2,SENP8 confirm,SENP6 conf,SENP7 conf,Casp3 SENP sel,Luc interf
O=C(Nc1ccc(N2CCOCC2)cc1)c1cn2ccccc2n1,68*,96*,93*,8,14,85*,86*,86*,98*,95*,15
Cn1cccc1C(=O)c1ccc(Cl)cc1Cl,2,-4,-3,15,-3,-2,·,·,·,·,·
COc1cc(OC)c2c(=O)cc(-c3ccccc3)oc2c1,5,59*,57*,-229,0,46,64*,61*,82*,77*,68*
Cc1c(N=Cc2ccc(Br)s2)cccc1[N+](=O)[O-],-8,-9,-5,16,-3,-12,·,·,·,·,·
O=C(O)CN1C(=O)/C(=C\c2ccc(OC(=O)c3ccco3)cc2)SC1=S,14,71*,1,17,-3,59*,66*,62*,79*,83*,69*
Cc1ccc(C(=O)Nc2cnc3ccccn3c2=O)cc1,-3,3,9,-200,4,-9,·,·,·,·,·
O=C1CCCN1CCCNc1nc2c(S(=O)(=O)c3ccc(Br)cc3)nnn2c2ccccc12,0,-11,3,-401,0,0,·,·,·,·,·
Cc1cc(=O)[nH]c(-n2[nH]c(C)cc2=O)n1,-1,-2,2,25,-2,-1,·,·,·,·,·
Cc1ccnc(Nc2nc(-c3ccc(O)c(O)c3)cs2)c1,-1,3,-15,14,-3,12,·,·,·,·,·
COc1ccc(-c2cc(=O)c3cc(F)ccc3[nH]2)cc1,1,-1,6,-353,0,-4,·,·,·,·,·
COc1ccc(C(=O)COC(=O)CNC(=O)c2ccccc2)cc1F,·,-9,1,-11,·,-10,·,·,·,·,·
COC(=O)[C@@]12CCCCN1[C@H](c1ccc(-c3ccc(F)cc3)cc1)[C@@H]1C(=O)N(C)C(=O)[C@@H]12,1,0,5,1,·,10,·,·,·,·,·
CN(CC(=O)Nc1ccccc1Cl)CC(=O)Nc1cccc2ccccc12,·,-2,-14,24,·,-3,·,·,·,·,·
N#Cc1ccsc1NC(=O)CSc1nncs1,·,95*,97*,-4,·,95*,97*,97*,102*,98*,84*
O=C(Nc1cnc2ccccn2c1=O)c1ccc(Cl)cc1Cl,4,66*,69*,-140,15,7,57*,59*,76*,82*,22
CN(C(=O)c1ccco1)c1nc2c(s1)CCCC2,10,-4,92*,28,5,85*,8,91*,101*,94*,89*
O=[N+]([O-])C1=CC=C2C(=NC3(CCCCC3)N2O)C1=NC1CCCCC1,-13,-10,11,26,-5,10,·,·,·,·,·
O=c1[nH]c(/C=C/c2ccccc2Cl)nc2ccccc12,3,77*,94*,-52,10,76*,43,42,60*,37,3
Cn1ccs/c1=N\C(=O)Nc1cccc(Cl)c1,14,70*,73*,7,-2,52*,17,17,67*,45,51*
Cc1ccc(/C=C/C(=O)c2c(C)nc3ccccn23)cc1,-8,16,103*,7,-6,-18,32,19,33,5,22
CCOC(=O)CNC(=O)/C=C/c1ccc2c(c1)OCO2,-2,-20,-8,-249,-2,-2,·,·,·,·,·
O=C(Nc1ccc(SC(F)F)cc1)c1ccccc1F,-4,50*,17,16,-1,20,37,35,73*,41,63*
Fc1ccc(NC(=S)N2N=CCC2c2ccccc2)cc1 (stereo not given),1,58*,38,26,4,25,38,31,66*,46,45
O=C(ONc1ccc(N=NC(=O)c2ccccc2O)cc1)c1ccccc1,2,91*,56*,32,-3,85*,26,27,24,85*,7
CSc1nc(N)nc2c1ncn2CC(=O)NCCNc1ccc([N+](=O)[O-])cn1,·,-11,7,12,·,5,·,·,·,·,·
SMILES,Platelet DG rel,SENP6 inh,SENP7 inh,SENP8 block-1,HSP90 refold inh,SENP8 block-2,SENP8 confirm,SENP6 conf,SENP7 conf,Casp3 SENP sel,Luc interf
Cc1ccccc1CCN(C(=O)c1csnn1)C(C(=O)NC1CCCC1)c1ccco1 (stereo not given),4,17,0,0,-2,-1,·,·,·,·,·
COc1ccc(OC)c(CNc2ncc(-c3ccc(F)cc3)n2C)c1,1,-6,-14,-2,4,-5,·,·,·,·,·
O=C(Nc1ccccc1F)n1ncc2cc(Cl)ccc21,14,-3,-2,19,-4,-10,·,·,·,·,·
CC1CC(C)CN(CCCNC(=O)C2CCN(S(=O)(=O)N3CCCCC3)CC2)C1 (stereo not given),11,19,101*,10,4,-4,7,8,-7,-2,-2
CC(C)CCNC(=O)c1ccc(NC(=O)C2=CSCCO2)cc1,-8,7,3,-5,-3,-5,·,·,·,·,·
COc1cc(CNC(=O)c2cc3ccccc3oc2=O)cc(OC)c1OC,4,-4,-2,-17,·,2,·,·,·,·,·
CC(NC(=O)COc1ccc(S(=O)(=O)N2CCOCC2)cc1)c1ccccc1 (stereo not given),·,-13,-11,11,·,-2,·,·,·,·,·
CCN(c1ccc(NC(=O)COC(=O)c2cccs2)cc1)C(C)C,·,73*,64*,14,-1,42,68*,65*,90*,71*,70*
CNc1c(NC(=O)C2CCC(C)CC2)c(=O)oc2ccccc12 (stereo not given),-48,-8,-11,2,3,-8,·,·,·,·,·
COc1ccc2oc(C(=O)Nc3nnc(C)s3)c(C)c2c1,·,15,62*,i,·,34,3,6,21,29,4
Cc1cccc(C)c1NC(=O)c1cnn(-c2ccccc2)c1C,-5,-20,-12,15,3,-3,·,·,·,·,·
Cc1cc(N)n(-c2cc(C)c3ccccc3n2)n1,10,79*,81*,9,4,73*,-26,71*,93*,79*,70*
COc1cc(OC)c(C2C(C#N)=C(C)NC(C)=C2C#N)c(C(=O)O)c1,-18,1,3,-394,-2,-3,·,·,·,·,·
CC1Oc2ccc(C#N)cc2N(Cc2cccc(F)c2)C1=O (stereo not given),·,·,·,20,·,·,·,·,·,·,·
Cc1ccccc1C(=O)O/N=C(\N)Cc1cccs1,-2,51*,61*,6,2,35,52*,49,81*,76*,55*
CCC(=O)Nc1nc(C)c(-c2csc(Nc3ccccn3)n2)s1,0,23,44,-214,-7,59*,52*,69*,86*,30,58*
